Among the data in PubChem BioAssay AID1347416 (National Center for Advancing Translational Sciences (NCATS), 2020) are Potency values, retold here.

The campaign covered roughly 4,100 compounds. About 1,600 (39%) were called active. Roughly 25% stayed inconclusive and do not appear here. Calls come from the whole dose curve; as a rule, active = well fitted inhibition curve with a large enough effect; inconclusive = small, poorly fitted or top-dose-only effect; inactive = no such curve, though single readings can be large or run the other way. Some of the results follow.
Potency is the fitted concentration of half-maximal effect.

The experiment can be described thus: qHTS Validation assay for Inhibitors of Plasmodium falciparum Dd2 growth in vitro. Note: nearly all actives have a fitted effect of over 70% in size. As to conditions: P. falciparum Dd2 in RBCs, SYBR Green growth, 72 h; series mostly up to 28.7 µM. An outline of the steps: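 P. falciparum Dd2-infected red blood cells (2.5% hematocrit, 0.3% parasitemia) grown 72 h at 37 °C under 5% O2 with compounds in a titration, 29 uM to 0.5 nM final. Growth read as SYBR Green-1 fluorescence after ~16 h lysis; artesunate 300 nM as positive control.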
Turning to `O=C(c1ccc(F)cc1)N1CCC(c2nn(Cc3ccccc3)c(=O)[nH]2)CC1`, the Potency entry is “inactive”.
Regarding `O=C(NC1=C(Nc2ccc(F)cc2)C(=O)c2ccccc2C1=O)c1ccc(Cl)cc1`, the Potency was 0.842 µM (active).
For `CN(C)CCCNc1ccc(-c2cc(Nc3cccc(Cl)c3)ncn2)cn1`, the Potency is 9.44 µM (active).
For `COC[C@@H]1CN(c2cnccn2)C[C@H]1C(=O)Nc1ccc(OC)nc1` the value was “inactive”; for `Cc1ccccc1NC(=O)c1c(C)oc2ccc(O)c(CN(C)Cc3ccccc3)c12`, 2.37 µM (active); for `O=C(NC1CCN(c2cc(-c3cccs3)[nH]n2)C1)c1cccs1` (configuration not stated), “inactive”.
In the case of `CCOC(=O)c1ccccc1NC(=O)C(C)Oc1ccccc1` (configuration not stated) it was 10.6 µM (active).
`COc1ccc(C(=O)NCc2nnc3ccc(-c4ccc(F)cc4)nn23)c(OC)c1`: the Potency entry is “inactive”.
Take `COc1cc(OC)c(OC)cc1CN1CCc2nc(N(C)C)[nH]c(=O)c2CC1`: the Potency result is “inactive”.
Take `O=C(NCCN1CCCCCC1)C1CCCN1S(=O)(=O)c1cccc2nsnc12` (configuration not stated): the Potency entry is “inactive”.
For `COc1cc2c(cc1OC)CN(C(=O)c1cccs1)CC2`, the Potency result is “inactive”.
Regarding `CCn1c(/C=C/c2cc(Br)ccc2O)nc2ccccc2c1=O`, the Potency was 4.22 µM (active).
Turning to `COCCNC(=O)c1ccc(OC2CCN(C/C=C/c3ccc(F)cc3)CC2)c(Cl)c1`, the Potency is 10.6 µM (active).
Consider `O=C(Nc1ccc(Cl)cc1)c1cc2c(-c3ccccc3)nn(-c3ccccc3)c2s1`, for which the Potency is 2.37 µM (active).
With `COc1ccc(-c2cc(C[C@@H]3CC[C@H](O)[C@@H](CNCc4ccccc4OC)O3)no2)cc1`, the Potency was 3.44 µM (active).
In the case of `COc1ccc(-c2cc3c(=O)n(CCNC(=O)c4ccc(N(C)C)cc4)ccn3n2)cc1`, the Potency entry is “inactive”.
On to `CN(C)c1nc2c(c(=O)[nH]1)CCN(Cc1ccccc1Br)CC2`, for which the Potency is 9.44 µM (active).
For `COc1nc2ccccc2nc1CCC(=O)N[C@H]1COC[C@H]1Cc1cc(C)no1`, the Potency result is “inactive”.
As for `COc1ccc(C(=O)N[C@@H]2CCC[C@@H]2C(=O)NC(C)C)cc1`, the Potency entry is “inactive”.
Consider `c1ccc(Cn2c(Sc3nnnn3-c3ccccc3)nnc2-c2ccccc2)cc1`, for which the Potency is 7.5 µM (active).
For `CC1Oc2ccc(NC(=O)c3ccc(Cl)c(Cl)c3)cc2CN(Cc2ccccc2F)C1=O` (configuration not stated) the value was “inactive”.
As for `CC(C)CNC(=O)C(C)(C)Oc1nn(CC2CC2)c2ccc(CN3CCCC3)cc12`, the Potency was 19.3 µM (active).
For the molecule `COc1ccc(NS(=O)(=O)c2cc(NC(=O)/C=C/c3cc(OC)c(OC)c(OC)c3)ccc2N2CCCCC2)cc1`, the Potency was 6.68 µM (active).
With `CCNC(=O)NC(=O)C(C)Sc1nc2ccccc2c(=O)n1-c1cccnc1` (configuration not stated), the Potency result was “inactive”.
For `O=C(Nc1ccncc1)c1cc(-c2cccc(Br)c2)nc2ccccc12`, the Potency was 13.3 µM (active).
`Cc1ccoc1C(=O)Nc1ccc(CC(=O)O)cc1`: the Potency result was “inactive”.
With `C=CCOC(=O)C(C#N)c1nc2ccccc2nc1N1CCC(C(=O)OCC)CC1` (configuration not stated), the Potency is 2.37 µM (active).
Turning to `Cc1cc(OC(C)C(=O)NCCc2c[nH]c3ccccc23)c2c(C)cc(=O)oc2c1` (configuration not stated), the Potency is 2.66 µM (active).
For the molecule `N=c1n(CCN2CCCCC2)c2ccccc2n1CC(O)COc1ccc(Cl)cc1Cl` (configuration not stated), the Potency is 4.22 µM (active).
For the molecule `Cc1nc(-c2ccccc2OC2CN(S(=O)(=O)Cc3ccccc3F)C2)no1`, the Potency result is “inactive”.
Take `O=C(O)c1cccc(C2CCCN(C(=O)c3ccccc3-n3cccn3)C2)c1` (configuration not stated): the Potency entry is “inactive”.
For `CCn1nnc(NC(=O)c2ccc(C(C)(C)C)cc2)n1`, the Potency was 9.44 µM (active).
As for `CN1CCN(C(=O)C(C)(C)Oc2nn(Cc3cccc(Cl)c3)c3ccccc23)CC1`, the Potency was 7.69 µM (active).
Take `CN(C)C[C@@H]1CN(Cc2ccccc2)C[C@H]1NC(=O)c1ccncn1`: the Potency entry is “inactive”.
As to `COc1ccc(OC)c(-n2c(-c3cccc(O)c3)n[nH]c2=S)c1`, the Potency was 4.22 µM (active).
Turning to `CCC(=O)Nc1ccc2nnc(-c3ccc(C(=O)Nc4ccc5c(c4)OCCO5)cc3)n2c1`, the Potency is 7.5 µM (active).
For `Cc1noc(-c2ccn3c(CNC(=O)c4ccncc4)nnc3c2)n1` the value was “inactive”.
With `COc1ccc(-c2ccc(SCc3ccccn3)nn2)cc1OC`, the Potency entry is “inactive”.
Regarding `Cc1nn2c(c1-c1ccccc1-c1ccccc1)N(CCC(C)C)CCC2`, the Potency is 0.243 µM (active).
In the case of `CCN(CC)CCN1C(=O)c2ccccc2NC1c1ccc(N(C)C)cc1` (configuration not stated), the Potency was 4.22 µM (active).
Regarding `CCCCN(C)CCNC(=O)c1cc2c(-c3cccc(OC)c3)nn(C)c2s1`, the Potency was 6.68 µM (active).
On to `CCCc1nnc([C@H]2CCN(C(=O)c3ccccc3)C2)o1`, for which the Potency result is “inactive”.
For `CCN(CC)CCN1C(=O)c2ccccc2NC1c1ccc(Br)cc1` (configuration not stated) the value was 1.5 µM (active); for `COc1ccc(OC)c(CNC(=O)C2CCN(c3ncnc4c3nc3n4CCCCC3)CC2)c1`, “inactive”; for `CCCCOC(=O)N1CCC(N2CCCC(C(=O)N3CCOCC3)C2)CC1` (configuration not stated), “inactive”.
For the molecule `Fc1ccc(-c2csc3ncnc(Cl)c23)cc1`, the Potency was 3.35 µM (active).
With `CCOc1ccc(Nc2nc(NCC3CCCO3)c3ccccc3n2)cc1` (configuration not stated), the Potency was 1.88 µM (active).
Turning to `CC(=O)c1c(C)nc(C)nc1NC(=O)C(C)C`, the Potency entry was “inactive”.
As for `Cc1ccc(-c2[nH]n3c(=O)c4c(nc3c2C)CCCC4)cc1`, the Potency was 2.99 µM (active).
As for `CCOc1ccccc1NC(=O)c1c(NC(=O)COc2ccccc2)sc2c1CCCCC2`, the Potency entry was “inactive”.
Consider `COc1cccc([S+](=O)([O-])N2CCC3(CC2)C(=NC2CCCCC2)NC(=O)N3c2cc(F)cc(F)c2)c1`, for which the Potency result is “inactive”.
In the case of `N#C/C(=C\c1ccc(Sc2ccc(Cl)cc2)o1)c1nc2ccccc2[nH]1` it was 2.99 µM (active); in that of `Cc1cn2nc(C(=O)N3CCC(NC(=O)c4nccc5ccccc45)CC3)cc2c(=O)[nH]1`, “inactive”.
As for `COc1ccc(-n2cc(CNCCCn3ccnc3)c(-c3ccccc3Cl)n2)cc1`, the Potency is 3.35 µM (active).
For the molecule `CCCCC(=O)NC(c1cccc([N+](=O)[O-])c1)c1c(OC(C)=O)ccc2ccccc12` (configuration not stated), the Potency was 3.76 µM (active).
Regarding `CCCCCCCn1c(NC(=O)CC)nc2ccccc21`, the Potency is 16.8 µM (active).
As to `COc1cccc(NC(=S)N2CCN(S(=O)(=O)c3ccc(F)cc3)CC2)c1`, the Potency was 2.66 µM (active).
Turning to `CSc1nnc(-c2cc3ccccc3cc2O)n1C`, the Potency was 7.5 µM (active).
`Cc1cc(NC(=O)c2cc(-c3ccco3)on2)nn1Cc1ccc(Cl)cc1`: the Potency is 8.41 µM (active).
As to `O=C(c1cn[nH]c1)N1CCC(c2nc(CCOCC3CC3)no2)C1` (configuration not stated), the Potency result was “inactive”.
Take `COC(=O)CNC(=O)N1CCCCC1c1nc(CCOc2cccc(C)c2)no1` (configuration not stated): the Potency result is “inactive”.
`O=C1C(Nc2ccccc2)=C/C(=N/S(=O)(=O)c2cccs2)c2ccccc21`: the Potency is 0.335 µM (active).
As for `CCc1nc2cc(N3CCC(C(=O)NCc4ccc5c(c4)OCO5)CC3)cnc2nc1CC`, the Potency result is “inactive”.
As for `Cc1ccc2nc(-c3ccc(Cl)c(NC(=O)c4cccnc4)c3)oc2c1`, the Potency entry is “inactive”.
As to `O=C(NCc1ccco1)c1ccc2c(c1)N(Cc1ccc(F)cc1)C(=O)c1ccccc1S2(=O)=O`, the Potency result is “inactive”.
On to `CCn1cc(S(=O)(=O)N2CCCOCCNC(=O)[C@@H]3CCC[C@@H]32)cn1`, for which the Potency result is “inactive”.
Consider `CN(C)CCNC(=O)c1nc2nc(-c3ccccc3)c(-c3cccc(F)c3)cc2n1C`, for which the Potency was 19.3 µM (active).
As to `O=C(NC1CCN(c2cc(-c3ccc(Cl)cc3)[nH]n2)C1)c1ccccc1` (configuration not stated), the Potency result was “inactive”.
As to `O=C(Nc1ccccc1OCc1cc(=O)n2ccccc2n1)Nc1ccccc1C(F)(F)F`, the Potency result was “inactive”.
For the molecule `CCC(C)NC(=O)c1ccccc1NC(=O)C1COc2ccccc2O1` (configuration not stated), the Potency was 10.6 µM (active).
For `CCOC(=O)C1CCCN(C(=O)c2ccc3c(c2)N(Cc2ccccc2)C(=O)c2ccccc2S3(=O)=O)C1` (configuration not stated) the value was 6.68 µM (active); for `O=C(c1ccc(-c2ncc3cnc(-c4cccc(F)c4)cn23)cc1)N1CCc2cccnc21`, “inactive”; for `CCc1c(C)[nH]c2ccccc2c1=O`, 10.6 µM (active).
For the molecule `CCOC(=O)CCCOc1cccn2c(=O)c(-c3cc(C)n(-c4ccc(Cl)cc4)n3)c(C)nc12`, the Potency is 10.6 µM (active).
`CC1(CNc2ccccc2)COc2ccc(C(=O)NCc3cccc(F)c3)cc2N1` (configuration not stated): the Potency result is “inactive”.
For `CC(=O)N1c2c(cc(Br)cc2S(=O)(=O)N2CCN(c3cc(C)ccc3C)CC2)CC1C` (configuration not stated) the value was 11.9 µM (active); for `CCOC(=O)c1c(-c2ccccc2)oc2ccc(O)c(CN3CCCC3)c12`, 0.596 µM (active); for `CN(C1CCCCC1)S(=O)(=O)c1ccc2c(c1)c(=O)c(C(=O)N1CCN(c3ccccc3F)CC1)cn2C`, “inactive”.
Turning to `CNC(=O)[C@@H]1CN(C(=O)c2cc(OC)cc(OC)c2)C[C@H]1COC`, the Potency result was “inactive”.
For `COc1cccc(C2=C(C(C)=O)Sc3nnc(C4CCCCC4)n3N2C(C)=O)c1`, the Potency is 4.73 µM (active).
As for `O=C1C=C(c2cccc(CO)c2)C[C@@H](c2ccc(Cl)cc2)C1`, the Potency is 3.76 µM (active).
In the case of `CCOc1cc(C2c3c(oc4ccccc4c3=O)C(=O)N2Cc2ccc3c(c2)OCO3)ccc1O` (configuration not stated) it was “inactive”.
Regarding `Cc1ccc(-c2c(C(=O)N/N=C/c3cccc(Cl)c3)nnn2-c2nonc2N)cc1`, the Potency was 0.237 µM (active).
In the case of `CN(C)c1ccc(CC(=O)N2CC[C@@](C)(O)[C@@H](O)C2)cc1`, the Potency entry is “inactive”.
`O=C(c1ccccc1)N1CCC(N(Cc2cccnc2)C2CCOCC2)CC1`: the Potency entry is “inactive”.
As for `Oc1ccc(CNc2ccc(C(F)(F)F)cc2Cl)c2cccnc12`, the Potency is 10.6 µM (active).
Regarding `O=C(C1CC1)N(Cc1nc2ccccc2c(=O)[nH]1)Cc1cccs1`, the Potency entry is “inactive”.
For the molecule `O=C(CC1CCCN(c2cnn(CC3CC3)c(=O)c2)C1)NCc1ccccc1` (configuration not stated), the Potency entry was “inactive”.
As for `CC(C)(C)CC(C)(C)c1ccc(O)c(CN2CCN(CCC#N)CC2)c1`, the Potency is 0.842 µM (active).
Regarding `Cc1cccc(C(=O)NCc2nnc3c(-c4nc(C(C)C)no4)cccn23)c1`, the Potency entry is “inactive”.
Regarding `CCCOC(=O)c1ccc(-c2c(C)noc2-c2ccc(OC)cc2O)o1`, the Potency was 1.88 µM (active).
For the molecule `CCCS(=O)(=O)N1C[C@@H](COC)[C@H](c2nc(C)no2)C1`, the Potency result was “inactive”.
Regarding `CC(=O)c1cccc(NC(=O)[C@H]2O[C@@H]3OC(C)(C)O[C@@H]3[C@H]3OC(C)(C)O[C@H]32)c1`, the Potency result was “inactive”.
Turning to `CCOc1ccc(-c2cn3c(n2)sc2cc(C(=O)NC(C)C45CC6CC(CC(C6)C4)C5)ccc23)cc1` (configuration not stated), the Potency is 5.96 µM (active).
Regarding `COc1ccccc1CNC[C@@H]1C=C(C)[C@H](Cc2nc3c(C)cccc3[nH]2)C[C@H]1C(C)C`, the Potency is 9.68 µM (active).
Consider `Cc1ccc(N(CC(=O)Nc2cccc(Cl)c2)S(=O)(=O)c2cccs2)cc1`, for which the Potency entry was “inactive”.
Regarding `NC(=O)C1CCN(CC(=O)Nc2cccc(C(=O)Nc3cccc(C(F)(F)F)c3)c2)CC1`, the Potency is 6.68 µM (active).
